Screen size: about 17,000 compounds; about 220 (1.3%) were called active.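 Rule for the calls: active = spot fluorescence over background significantly raised, with a chance value under 7% in all four replicate spots of the compound; inactive = the rest.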 The list comes from a sample in which actives are over-represented; it also holds similar structures and randomly drawn compounds.
Target: Nuclear factor NF-kappa-B p105 subunit (Homo sapiens) (UniProt P19838)
Assay: small molecules binding NF-kappa-B p105/p50 – biochemical, small molecule microarray, anti-His fluorescence, primary screen (AID 624139);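 note: probe protein is his-tagged human p50 processed subunit at 1 µg/ml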

Nuclear factor NF-kappa-B p105 subunit (Homo sapiens), sequence (P19838 1-433 limits assumed): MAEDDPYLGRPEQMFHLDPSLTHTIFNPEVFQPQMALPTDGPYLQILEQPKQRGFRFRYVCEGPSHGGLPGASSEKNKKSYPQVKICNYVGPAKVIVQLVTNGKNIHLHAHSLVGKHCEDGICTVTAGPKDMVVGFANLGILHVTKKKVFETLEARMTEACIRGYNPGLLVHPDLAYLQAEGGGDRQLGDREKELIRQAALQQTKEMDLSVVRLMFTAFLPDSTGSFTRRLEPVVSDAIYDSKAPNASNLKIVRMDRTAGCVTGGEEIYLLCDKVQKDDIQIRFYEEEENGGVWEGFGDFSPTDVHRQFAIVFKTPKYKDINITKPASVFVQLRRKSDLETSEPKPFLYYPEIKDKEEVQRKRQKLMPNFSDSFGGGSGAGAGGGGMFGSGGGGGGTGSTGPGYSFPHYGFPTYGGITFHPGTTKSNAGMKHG

| SMILES | outcome |
| --- | --- |
| C[C@H](CO)N1C[C@H](C)[C@@H](CN(C)S(=O)(=O)c2cn(C)cn2)Oc2ccc(NS(=O)(=O)c3cn(C)cn3)cc2C1=O | inactive |
| CN(C)Cc1c(O)ccc2occ(C(O)c3ccccc3)c12 (stereo not drawn) | inactive |
| Cc1noc(C)c1NC(=O)Nc1ccc2c(c1)CC(=O)N([C@@H](C)CO)C[C@H](C)[C@@H](CN(C)C(=O)Nc1ccc3c(c1)OCO3)O2 | inactive |
| C[C@H]1CCCCO[C@@H](CN(C)Cc2ccncc2)[C@@H](C)CN([C@@H](C)CO)C(=O)c2cc(NC(=O)Nc3ccc(F)cc3)ccc2O1 | inactive |
| C[C@@H]1CN([C@H](C)CO)C(=O)c2cccc(NS(=O)(=O)c3cn(C)cn3)c2O[C@H]1CN(C)S(=O)(=O)c1ccc(Cl)cc1 | inactive |
| COc1ccc(C#Cc2ccc3c(c2)[C@]2(C(=O)N3)[C@H](C(=O)N3CCCCCCC3)[C@H]3C(=O)O[C@H](c4ccccc4)[C@H](c4ccccc4)N3[C@@H]2c2ccc(O)cc2)cc1 | inactive |
| O=C1O[C@@H](c2ccccc2)[C@@H](c2ccccc2)N2[C@@H](c3ccc(OCCO)cc3)[C@]3(C(=O)Nc4ccc(C#CCCO)cc43)[C@@H](C(=O)O)[C@H]12 | inactive |
| CNC[C@@H]1Oc2c(NS(C)(=O)=O)cccc2C(=O)N([C@@H](C)CO)C[C@H]1C | inactive |
| O=C1O[C@@H](c2ccccc2)[C@@H](c2ccccc2)N2[C@@H](c3ccccc3OCCO)[C@]3(C(=O)Nc4ccc(C#CC5(O)CCCCCC5)cc43)[C@@H](C(=O)N3CCCCCCC3)[C@H]12 | inactive |
| Cc1noc(C)c1NC(=O)Nc1ccc2c(c1)C(=O)N([C@H](C)CO)C[C@H](C)[C@H](CN(C)C(=O)C1CCCCC1)OCCCC[C@@H](C)O2 | inactive |
| COc1ccc(CN(C)C[C@H]2Oc3ccc(NC(=O)Cc4ccccc4)cc3CC(=O)N([C@@H](C)CO)C[C@@H]2C)cc1 | inactive |
| COc1cc(/C=C/C(=O)NCCc2ccc(O)cc2)ccc1O | inactive |
| Cc1cc(C)c(NC(=O)CCCC(=O)O)c(C)c1 | inactive |
| C[C@H]1CN([C@@H](C)CO)C(=O)c2cc(NC(=O)Nc3cccc4ccccc34)ccc2O[C@@H]1CN(C)C | inactive |
| C[C@@H]1CCCCO[C@H](CN(C)C(=O)CCC(F)(F)F)[C@@H](C)CN([C@@H](C)CO)C(=O)c2cc(NC(=O)c3ccncc3)ccc2O1 | active |
| C[C@@H]1CN([C@H](C)CO)C(=O)c2cccc(NC(=O)Nc3ccccc3)c2O[C@@H]1CN(C)C(=O)NC1CCCCC1 | inactive |
| Cc1noc(C)c1S(=O)(=O)Nc1ccc2c(c1)C(=O)N([C@H](C)CO)C[C@H](C)[C@H](CN(C)C(=O)CCC(F)(F)F)OCCCC[C@H](C)O2 | active |
| C[C@H](CO)N1C[C@H](C)[C@H](CN(C)Cc2ccc(C(F)(F)F)cc2)Oc2ccc(NS(C)(=O)=O)cc2C1=O | inactive |
| C[C@@H]1CCCCO[C@@H](CN(C)C(=O)c2ccccc2)[C@H](C)CN([C@@H](C)CO)C(=O)c2cc(NS(C)(=O)=O)ccc2O1 | inactive |

| SMILES | outcome |
| --- | --- |
| C[C@H](CO)N1C[C@H](C)[C@@H](CN(C)S(=O)(=O)c2cn(C)cn2)Oc2c(NC(=O)C3CC3)cccc2C1=O | inactive |
| S=C(NCc1ccco1)N1CCN(c2ncccn2)CC1 | inactive |
| O=c1c2ccccc2[nH]c(=S)n1CCN1CCC(=C(c2ccc(F)cc2)c2ccc(F)cc2)CC1 | active |
| C[C@H]1CN([C@@H](C)CO)C(=O)c2cc(NC(=O)NC3CCCCC3)ccc2O[C@@H]1CN(C)S(=O)(=O)c1cccs1 | inactive |
| CC(C)NC(=O)Nc1cccc2c1O[C@H](CN(C)Cc1ccccc1)[C@H](C)CN([C@H](C)CO)C2=O | inactive |
| CC1OC(Oc2cc(O)c3c(=O)c(OC4OCC(O)C(O)C4O)c(-c4ccc(O)cc4)oc3c2)C(O)C(O)C1O (stereo not drawn) | inactive |
| Cc1ccc(S(=O)(=O)Nc2ccc3c(c2)C(=O)N([C@@H](C)CO)C[C@H](C)[C@@H](CN(C)S(=O)(=O)c2ccc(C)cc2)O3)cc1 | inactive |
| C[C@H]1CCCCO[C@@H](CN(C)Cc2ccc(C(=O)O)cc2)[C@@H](C)CN([C@@H](C)CO)C(=O)c2cc(NS(C)(=O)=O)ccc2O1 | inactive |
| C[C@@H]1CN([C@@H](C)CO)C(=O)c2cc(NS(=O)(=O)c3cn(C)cn3)ccc2O[C@@H](C)CCCCO[C@H]1CN(C)S(=O)(=O)c1cn(C)cn1 | inactive |
| C[C@H](CO)N1C[C@H](C)[C@@H](CN(C)C(=O)C2CCCCC2)OCCCC[C@H](C)Oc2ccc(N(C)C)cc2C1=O | inactive |
| C[C@@H]1CN([C@@H](C)CO)C(=O)Cc2cc(NC(=O)Cc3ccccc3)ccc2O[C@H]1CN(C)Cc1ccc(C(=O)O)cc1 | inactive |
| CCOc1ccc(-c2cn(S(=O)(=O)c3cccc4nsnc34)nc2N)cc1 | inactive |
| CC(C)(C)[C@H]1C=C(C(=O)NCc2ccccc2)O[C@@H](OCc2ccc(CO)cc2)C1 | inactive |
| NC(=O)CSc1nnc(-c2ccccc2F)n1-c1ccccc1 | inactive |
| COc1ccc(S(=O)(=O)Nc2cccc3c2O[C@@H](CN(C)S(=O)(=O)c2ccc(F)cc2)[C@H](C)CN([C@H](C)CO)C3=O)cc1 | inactive |
| COC(=O)c1c(CC[C@@H](CO)NC(=O)Nc2ncn[nH]2)oc(C(=O)Cc2ccccc2)c1C(=O)OC | inactive |
| C[C@@H]1CCCCO[C@H](CN(C)C(=O)Nc2cccc3ccccc23)[C@@H](C)CN([C@H](C)CO)C(=O)c2cc(NS(=O)(=O)c3cccs3)ccc2O1 | inactive |
| COc1ccc(S(=O)(=O)N(C)C[C@@H]2Oc3ccc(NS(=O)(=O)c4ccc(Cl)cc4)cc3C(=O)N([C@H](C)CO)C[C@H]2C)cc1 | inactive |
| COc1ccccc1NC(=O)c1ccc(OCC(=O)O)cc1 | inactive |

Source: PubChem BioAssay AID624139 (Broad Institute, 2012)
